Source: PubChem BioAssay (NCATS)
Results filed as inconclusive are left out. Values without a mark were called inactive. The source made the active and inactive calls. Calls follow the shape of the dose curve; as a rule, active = well fitted inhibition curve with a large enough effect; inconclusive = small, poorly fitted or top-dose-only effect; inactive = flat fitted curve, though single readings scatter.

Test system: CRL-7250
Test: Cytotoxic Profiling of Annotated Libraries Using Quantitative High-Throughput Screening (AID 1296008); also: nearly all actives have a fitted effect of over 60% in size
Settings: Five cell lines viability, CellTiter-Glo ATP luminescence, 48-72 h; max response: active compounds read low
In short: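 Cytotoxicity was measured as CellTiter-Glo ATP luminescence, read after 10 min at room temperature. Compound treatment of the cells lasted 48 or 72 hr at 37 degrees Celsius in a qHTS format.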
% is scaled to controls: 0 for no effect and ±100 for the full control effect; potency is read from the fitted curve at half-maximal effect.

Question: Which max response does the source give for `CNC(=O)[C@@H](c1ccccc1)N1CCc2cc(OC)c(OC)cc2[C@@H]1CCc1ccc(C(F)(F)F)cc1` here?
Answer: Its max response is -4.36%.

Question: `CC1CCC/C=C/C(=O)c2c(O)cc(O)cc2CC(=O)O1` (stereo unspecified) was tested. Which Potency did it give?
Answer: The Potency was 7.31 µM (active).

Question: Which max response does the source give for `Cc1cc2c(cc1N1C(=O)c3cccc4c(CCCO)ccc(c34)C1=O)n(C)c(=O)n2C` here?
Answer: The max response was -31.8%.

Question: With `CCOc1cc(C(C)(C)C)ccc1C1=N[C@@](C)(c2ccc(Cl)cc2)[C@@](C)(c2ccc(Cl)cc2)N1C(=O)N1CCN(CC(=O)N2CCOCC2)CC1` as the molecule, how does the Potency read?
Answer: Its Potency is 14.8 µM (active).

Question: Which Potency does the source give for `C=C1C(=O)O[C@@H]2[C@H]1CC(=O)[C@H](C)[C@@](O)(C(=O)/C=C/C)[C@H]2OC(=O)C(C)CC` (stereo partly specified) here?
Answer: Its Potency is 7.18 µM (active).

Question: With `COc1ccc2cc3c(NC(=O)c4ccco4)nn(C)c3nc2c1` as the molecule, how does the max response read?
Answer: The max response was -20.9%.

Question: Which Potency does the source give for `CC(C)=C1C[C@@]2(C)C(=CC1=O)CC[C@@H](OC(=O)/C(C)=C/CO)[C@@H]2C` here?
Answer: The Potency was 3.21 µM (active).

Question: For `Cc1[nH]c(/C=C2\C(=O)Nc3ccc(S(=O)(=O)N(C)c4cccc(Cl)c4)cc32)c(C)c1C(=O)N1CCN(C)CC1`, which outcome is on record?
Answer: The outcome was “inactive”.

Question: For `CC(C)(O)/C=C/C(=O)[C@](C)(O)[C@H]1[C@H](O)C[C@@]2(C)[C@@H]3CC=C4[C@@H](C[C@H](O[C@@H]5O[C@H](CO)[C@@H](O)[C@H](O)[C@H]5O)C(=O)C4(C)C)[C@]3(C)C(=O)C[C@]12C`, which max response is on record?
Answer: Its max response is -1.87%.

Question: For `O=S(=O)(Nc1cc(Cl)c(Oc2cnc3ccccc3c2)c(Cl)c1)c1ccc(Cl)cc1Cl`, which outcome is on record?
Answer: The outcome was “inactive”.

Question: For `C[C@H](Nc1ncnc2nc[nH]c12)c1cc2cccc(Cl)c2c(=O)n1-c1ccccc1`, which max response is on record?
Answer: The max response was -26.4%.
